In assay [1] the test system is Zika virus NS2B-NS3 protease (unlinked complex). The assay is described as follows: Primary screen GU Rhodamine qHTS for Zika virus inhibitors: Unlinked NS2B-NS3 protease assay (AID 1347159). Note: % is set by controls: 0 for no effect and ±100 for the full control effect; nearly all actives have a fitted effect of over 60% in size. In short, it runs like this: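 Buffer 10 mM Tris-HCl pH 8.0, 0.01% Tween 20. Unlinked protease 25 nM; compound preincubation 15 min, RT, protected from light. Substrate Rhod110, 1.5 microM; ~15% conversion in 15 min.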
For orientation: In qHTS, concentration-response curves come from the screen itself.

For assay [2], the system named is Zika virus NS2B-NS3 protease (linked construct). The experiment in a line: Primary screen NINDS Rhodamine qHTS for Zika virus inhibitors (AID 1347160). For activity change, negative = inhibition: % is set by controls: 0 for no effect and ±100 for the full control effect. Note: nearly all actives have a fitted effect of over 55% in size. Note: potency is the fitted concentration of half-maximal effect. The procedure, abridged: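 Aprotinin served as in-plate control. Conditions: 25 nM linked NS2B-NS3, pH 8.0 Tris buffer, titrated compounds, 15 min preincubation and 15 min reaction with 1.5 microM Rhod110 substrate at room temperature.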

Assay [3] is described as follows: Primary qHTS for inhibitors of nuclear receptor binding SET domain protein 2 (NSD2) in an RCH-ACV wild type WT cells (2C) (AID 1645877). Note: nearly all actives have a fitted effect of over 70% in size. Note: potency is the fitted concentration of half-maximal effect.
A short description of assay [4]: Primary fluorescence-based thiol-reactive (MSTI) qHTS assay for identification of artifact compounds. (AID 1845221).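 Note: thiol-reactive compounds lower the probe fluorescence signal; nearly all actives have a fitted effect of over 65% in size.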 In short, it runs like this:
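Curve-fitted percent inhibition (4-parameter Hill) derived from fluorescence, Ex 525/Em 598 nm, scaled with Acetyl-MSTI and MSTI; 1 h incubation at room temperature.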

A short description of assay [5]: Primary redox qHTS assay for identification of artifact compounds. (AID 1845223).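 Note: 0% = DMSO and 100% = reference compound.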 The procedure, abridged:
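Redox-cycling detection via DTT (250 uM final) oxidation coupled to Amplex Red (25 uM)/HRP (250 mU/mL) in HBSS. 15 min preincubation plus 30 min after DTT, room temperature. Ex/Em 525/598 nm; 4-parameter Hill fit against DMSO and 10 uM DA3003.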

The next assay relates to KB-3-1. The experiment in a line: Cytotoxic Profiling of Annotated Libraries Using Quantitative High-Throughput Screening (AID 1296008). Note: nearly all actives have a fitted effect of over 60% in size. Note: potency is the fitted concentration of half-maximal effect. Particulars: Five cell lines viability, CellTiter-Glo ATP luminescence, 48-72 h; max response: stronger effect = lower value. In short, it runs like this: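 Cytotoxicity was measured as CellTiter-Glo ATP luminescence, read after 10 min at room temperature. Compound treatment of the cells lasted 48 or 72 hr at 37 degrees Celsius in a qHTS format.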
Background: ATP-based viability assays read luminescence as a measure of living cells.

A further assay concerns HeLa. The assay is described as follows: Primary qHTS to identify gynecologic anti-cancer compounds using libraries of approved drugs and bioactive compounds (AID 1345084). For activity change, negative = cytotoxicity: % is set by controls: 0 for no effect and ±100 for the full control effect. Note: nearly all actives have a fitted effect of over 55% in size. Note: potency is the fitted concentration of half-maximal effect. Particulars: Gynecologic cancer cell panel viability, ATPlite luminescence, 48 h; series mostly up to 57.5 µM. The procedure, abridged: (§1)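 Cytotoxicity screen measuring ATP content by luciferase luminescence. Each compound is applied at five concentrations for 48 h at 37 C with 5% CO2.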

A further assay deals with SKOV3. Described as above. Particulars: Gynecologic cancer cell panel viability, ATPlite luminescence, 48 h; series mostly up to 57.5 µM. The procedure, abridged: as §1
Assay [6] in a line: qHTS Assay for Lipid Storage Modulators (AID 1519; calls by dose curve; for activity change, negative = inhibition: % is set by controls: 0 for no effect and ±100 for the full control effect). Particulars: Drosophila S3 cells, BODIPY lipid droplet/cell ratio, laser cytometry, cells loaded with oleic acid. In short, it runs like this: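 Cells seeded at 5,000 per well were treated with compounds over a concentration series and loaded with oleic acid (400 uM, as added). Lipid droplet fluorescence (488 nm excitation, 500-530 nm channel) was read by laser-scanning cytometry and normalized to 20 uM Triacsin C.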

Assay [7] in a line: P-glycoprotein substrates identified in KB-3-1 adenocarcinoma cell line, qHTS therapeutic library screen (AID 1346986). Note: nearly all actives have a fitted effect of over 60% in size. In short, it runs like this: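 Viability read by CellTiter-Glo after 72 h compound exposure in dose-response of KB-3-1 and KB-8-5-11 (P-gp-high) cells. Hits needed AC50 < 10 uM, >50% maximum response and curve class -1.1 to -2.4. Cherry-picks retested ± tariquidar, including pcDNA/MDR-19 HEK-293 pair.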

Assay [8] deals with Cytochrome P450 2D6 (Homo sapiens) (UniProt P10635). The experiment in a line: Cytochrome P450 family 2 subfamily D member 6 (CYP2D6) small molecule antagonists: luciferase biochemical (cell-free) qHTS assay (AID 1645840; active = well fitted curve in the direction sought with a large enough effect in the repeat runs; an effect the other way counts as inactive or inconclusive; note: % is set by controls: 0 for no effect and ±100 for the full control effect; nearly all actives have a fitted effect of over 55% in size). In short, it runs like this: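 P450-Glo CYP2D6 system: proluciferin substrate converted by enzyme to luciferin, read by luminescence proportional to activity. Enzyme-substrate mix with compound 10 min at room temperature, then NADPH regeneration 1 h before detection reagent.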
Sequence of Cytochrome P450 2D6 (Homo sapiens) (P10635 whole entry, looked up): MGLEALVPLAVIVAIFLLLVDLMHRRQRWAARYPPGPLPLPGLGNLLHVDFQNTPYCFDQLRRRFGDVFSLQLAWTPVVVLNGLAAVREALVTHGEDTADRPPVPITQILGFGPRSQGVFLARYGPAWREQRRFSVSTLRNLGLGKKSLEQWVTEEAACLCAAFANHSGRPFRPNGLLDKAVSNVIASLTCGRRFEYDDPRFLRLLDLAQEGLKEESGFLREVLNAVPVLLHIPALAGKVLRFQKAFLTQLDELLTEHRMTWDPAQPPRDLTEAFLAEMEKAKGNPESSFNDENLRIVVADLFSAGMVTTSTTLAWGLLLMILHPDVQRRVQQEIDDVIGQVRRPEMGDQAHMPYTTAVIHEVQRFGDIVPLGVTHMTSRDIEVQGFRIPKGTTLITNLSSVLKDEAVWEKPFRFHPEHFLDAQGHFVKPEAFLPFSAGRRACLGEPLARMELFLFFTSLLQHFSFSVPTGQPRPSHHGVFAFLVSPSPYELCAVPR

The target in assay [9] is Cytochrome P450 2C9 (Homo sapiens) (UniProt P11712). The assay is described as follows: Cytochrome P450 family 2 subfamily C member 9 (CYP2C9) small molecule antagonists: luciferase biochemical (cell-free) qHTS assay (AID 1645842; active = well fitted curve in the direction sought with a large enough effect in the repeat runs; an effect the other way counts as inactive or inconclusive; note: nearly all actives have a fitted effect of over 55% in size; note: potency is the fitted concentration of half-maximal effect; for activity change, negative = inhibition: % is set by controls: 0 for no effect and ±100 for the full control effect). The procedure, abridged:
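P450-Glo CYP2C9 system: proluciferin substrate with enzyme in mix containing 0.4% BSA, 10 min at room temperature, then NADPH regeneration solution added and incubated 1 h at 37C. Detection reagent stopped reaction; luminescence read after 20 min as RLU.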

The target of assay [10] is Glutathione peroxidase 1 (Homo sapiens) (UniProt P07203). The assay is described as follows: Primary qHTS Assay for Inhibitors of Recombinant Selenoprotein Glutathione Peroxidase 1 (GPX1) (AID 1845191). Note: % is set by controls: 0 for no effect and ±100 for the full control effect; nearly all actives have a fitted effect of over 65% in size. The procedure, abridged: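 NADPH consumption tracked by fluorescence at 340/450 nm between t=0 and t=15 min, room temperature. Final mix: 10 nM GPX1, 100 nM glutathione reductase, 1 mM GSH, 0.5 mM NADPH, 0.5 mM cumene hydroperoxide, 0.01% BSA; 30 min compound–enzyme preincubation.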
Sequence of Glutathione peroxidase 1 (Homo sapiens) (P07203 whole entry, looked up): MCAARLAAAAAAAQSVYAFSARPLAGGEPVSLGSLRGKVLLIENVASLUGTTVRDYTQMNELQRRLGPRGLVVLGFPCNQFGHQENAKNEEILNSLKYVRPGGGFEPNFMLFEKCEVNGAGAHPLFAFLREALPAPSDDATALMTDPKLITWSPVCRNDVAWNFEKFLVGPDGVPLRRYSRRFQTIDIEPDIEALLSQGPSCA

The next assay concerns CRL-7250. The assay is described as follows: qHTS assay to identify novel small-molecules to repurpose for Merkel cell carcinoma treatment (AID 1296009). Note: nearly all actives have a fitted effect of over 60% in size. The conditions noted are these: MCC and control cell lines, CellTiter-Glo viability, 72 h; series mostly up to 92 µM. In short, it runs like this: (§2)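 Cell viability, measured as CellTiter-Glo luminescence, was normalized between DMSO and no-cell wells. The cells had been exposed to 8- or 11-point compound dilutions for 72 hr at 37 degree celsius.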

In another assay the test system is HACAT. Described as above. The conditions noted are these: MCC and control cell lines, CellTiter-Glo viability, 72 h; at 44.8 µM (top of the series) unless noted. In short, it runs like this:
as §2

Structures are written as SMILES. Results filed as inconclusive are left out. The source made the active and inactive calls. Unless noted, calls come from the whole dose curve; as a rule, active = well fitted curve in the direction sought with a large enough effect; inconclusive = small, poorly fitted or top-dose-only effect, or another doubt; inactive = no such curve, though single readings can be large; an effect the other way counts as inactive or inconclusive.

The values below come from PubChem BioAssay (NCATS).

Sequence of Cytochrome P450 2C9 (Homo sapiens) (P11712 whole entry, looked up): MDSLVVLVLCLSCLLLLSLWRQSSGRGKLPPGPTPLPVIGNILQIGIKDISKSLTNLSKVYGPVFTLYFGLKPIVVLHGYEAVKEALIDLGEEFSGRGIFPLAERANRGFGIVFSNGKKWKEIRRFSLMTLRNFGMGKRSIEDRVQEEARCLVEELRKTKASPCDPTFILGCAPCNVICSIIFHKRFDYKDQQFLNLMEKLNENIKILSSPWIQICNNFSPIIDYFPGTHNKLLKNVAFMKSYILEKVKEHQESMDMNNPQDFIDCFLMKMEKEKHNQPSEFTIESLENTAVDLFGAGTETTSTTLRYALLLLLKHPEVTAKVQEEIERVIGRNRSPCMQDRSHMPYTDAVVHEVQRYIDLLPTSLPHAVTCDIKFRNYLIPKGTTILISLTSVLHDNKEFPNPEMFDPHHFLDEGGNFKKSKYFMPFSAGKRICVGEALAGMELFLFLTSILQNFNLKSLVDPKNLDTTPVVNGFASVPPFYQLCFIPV

`C[C@@H]1CCC/C=C/[C@H]2C[C@@H](O)C[C@@H]2[C@@H](O)/C=C/C(=O)O1`: the Potency result in assay [1], in assay [2], in assay [4] and in assay [5] was “inactive” throughout. In addition, the Potency in assay [3] was 409 nM (active); in the assay on KB-3-1, 146 nM (active); in the assay on HeLa, 501 nM (active); in the assay with SKOV3 it was 355 nM (active).

For the molecule `CC1CCCC(=O)CCC/C=C/c2cc(O)cc(O)c2C(=O)O1` (configuration not stated), the activity change, negative = inhibition in assay [6] (at 57.5 µM (top of the series)) was -7.32% (inactive). Besides, the max response in assay [6] (measured here: cell count channel max response) amounted to 9.42%; in [6] (measured here: lipid channel max response), 4.67%. The Potency result (in [7]; in [2]; with HeLa; in the assay on SKOV3) was “inactive” throughout. The molecule was called inactive in the assay with KB-3-1.

`NC(=O)c1ncn2c1CN=C(c1ccccc1Br)c1cc(F)ccc1-2`: the Potency result in assay [1], in assay [2], in assay [8], in assay [9], in assay [3] and in assay [10] was “inactive” throughout. Moreover, the Potency result (in assay [4]; in the assay with HeLa; with SKOV3) was “inactive” each time. Also, the max response in the assay with KB-3-1 was 5.47% (inactive).

Regarding `CO[C@H]1C[C@H](O[C@H]2CC[C@@]3(C)C(=CCC4C3CC[C@]3(C)[C@@H](C5=CC(=O)OC5)CC[C@]43O)C2)O[C@@H](C)[C@@H]1O[C@@H]1O[C@H](CO[C@@H]2O[C@H](CO)[C@@H](O)[C@H](O)[C@H]2O)[C@@H](O)[C@H](O)[C@H]1O` (some centres not stated), the Potency result in [1], in assay [2] and in [10] was “inactive” throughout. In assay [3], the activity change, negative = cell killing was -4.53% [at 9.23 µM] (inactive). The activity change, negative = thiol reactive in assay [4] is 94.1% [at 11.5 µM] (inactive). Besides, the redox activity (% of DA3003) in [5] is 8.54% [at 11.5 µM] (inactive). For the same molecule, the max response in the assay with KB-3-1 is 4.69% (inactive). In the assay on HeLa, the activity change, negative = cytotoxicity was 1.26% [at 11.6 µM] (inactive).

On to `CN1C2CCC1CC(OC(=O)N1Cc3ccccc3NC1=O)C2` (configuration not stated), for which the Potency result (in [2]; in [8]; in [9]; in assay [5]; in the assay with CRL-7250; with HeLa) was “inactive” each time. The max response in the assay on KB-3-1 was -1.51% (inactive).

In the case of `COC1C=CC23c4cc5c(cc4COC2(O)CN(C)C3C1)OCO5` (configuration not stated), the Potency entry in assay [7], in assay [1], in assay [2], in assay [3], in assay [4] and in assay [5] was “inactive” each time. For the same molecule, the Potency result in the assay with HeLa was “inactive”. The molecule was called inactive in the assay on KB-3-1 and in the assay with HACAT.

Take `CN1C(=O)CN=C(c2ccccc2Cl)c2cc(Cl)ccc21`: the Potency entry in [1], in assay [2], in assay [8], in [3], in assay [10] and in assay [4] was “inactive” each time. In addition, the Potency result (in assay [5]; in the assay on CRL-7250; in the assay with HeLa; in the assay on SKOV3) was “inactive” in each case. For the same molecule, the Potency in assay [9] is 21300 nM (active). The max response with KB-3-1 was -0.99% (inactive).

For `CC1CCCC(O)CC(=O)Cc2cc(O)cc(O)c2C(=O)O1` (configuration not stated), the Potency result (in assay [1]; in assay [2]; in [3]; in [10]; in assay [5]; with HeLa) was “inactive” each time. Also, the Potency entry with SKOV3 was “inactive”. Also, the max response in the assay with KB-3-1 was 8.3% (inactive). Besides, the call with HACAT was inactive.

For the molecule `COC(=O)[C@]12CCCC(C)(C)C1CCc1cc(C(C)C)c(O)c(O)c12` (some centres not stated), in [2], the Potency is 14100 nM (active). For the same molecule, the Potency result (in assay [10]; with HeLa; in the assay with SKOV3) was “inactive” each time. Further, the max response in the assay on KB-3-1 is -12.9% (inactive). Besides, the molecule was called inactive in the assay on HACAT.
